# According to ChEMBL document CHEMBL4513216, “Probing the Open Global Health Chemical Diversity Library for Multistage-Active Starting Points for Next-Generation Antimalarials” (ACS Infect Dis, 2020):
# About 2,700 (4%) of roughly 68,000 compounds showed an effect of 50% or more. The sample holds strong results, similar compounds and a random draw of the others, so the mix is not that of the screen.
# System: Plasmodium berghei
# Experiment: Screen against P. berghei liver stage (PbLuc), transformed with Luciferase, at 2uM
# Assay type: functional, HepG2
# Conditions: tested at 2 uM
row,SMILES,INHIBITION [%]
1,Cc1cc(C(=O)N2CCc3c(ncnc3N3CCOCC3)C2)[nH]n1,-0.79
2,CN1C(=O)CC(c2cnn(C)c2)C12CCN(C(=O)c1ccnnc1)CC2 (centres undefined),-26.73
3,Cc1c(Cl)cccc1N1CC(c2nnc(N)s2)CC1=O (centres undefined),8.41
4,C=C(C)CN1CCC(c2n[nH]c(C3CC3)n2)CC1,52.98
5,Cc1nn(C)c(Cl)c1C(=O)NCC1(C(N)=O)CCOCC1,32.02
6,Fc1cccc(F)c1Cn1c(C2CCNCC2)cc2cccnc21,13.17
7,CNS(=O)(=O)c1ccc(CNC(=O)Nc2cn[nH]c2)cc1,2.07
8,COCCc1noc(CN2CCCCC2Cn2cc(C)cn2)n1 (centres undefined),3.3
9,CCc1nc2c(NCC3COc4cc(OC)ccc4C3)ncnc2o1 (centres undefined),23.17
10,Cc1ccc(CN2Cc3c(C(=O)N(C)C)nn(C)c3C2)s1,-35.2
11,CC[S+](CC)[c-]1c(=O)[nH]c(=O)n(CCc2ccc(F)cc2)c1=O,9.31
12,CN1CCC(N(C)CCC(=O)N2CCC(OCc3ccccc3)CC2)C1 (centres undefined),-83.25
13,Cc1cc(C)n(C2CCCN(C(=O)c3ccc(N(C)C)nc3)C2)n1 (centres undefined),-35.65
14,CCN(CC)C(=O)C1CCC(=O)N(CCc2cccc(F)c2)C1 (centres undefined),17.48
15,CCCc1n[nH]c(C2CN(C(=O)CCn3ccccc3=O)CCO2)n1 (centres undefined),60.09
16,Cn1cc(CN2CCc3c(COCC4CC4)cncc3C2)cn1,-11.66
17,Cc1ccc(NC(=O)C2CSCN2C(=O)c2cc[nH]n2)c(C)c1 (centres undefined),-16.12
18,CSCCCNC(=O)Nc1cccc(-c2nccn2C)c1,11.78
19,CS(=O)(=O)N1CC(c2ncn3ccccc23)C1,51.36
20,Cc1nc(CN2C(=O)CC[C@@H]3[C@H]2CCN3C2CCOCC2)cs1,-6.68
21,O=C(CCc1ccc(F)cc1)NS(=O)(=O)c1ccc2c(c1)OCCO2,-15.92
22,CCCS(=O)(=O)c1ncc(CN2CCC(C)CC2)n1CC1CCCO1 (centres undefined),70.81
23,Nc1ncccc1CN1C[C@@H](C(=O)O)[C@H](c2cccc(F)c2)C1,1.22
24,CC(C)OCCCN1CCCC(c2nc3ccccc3n2C(C)C)C1 (centres undefined),-25.8
25,COCCC(=O)NCC1COc2cc(OC)ccc2C1 (centres undefined),-26.75
26,CCN1c2ccc(-c3cncn3CC(=O)NC(C)(C)C)cc2CC1C (centres undefined),51.57

row,SMILES,INHIBITION [%]
1,COCCN1C[C@H]2CN(C(=O)NCc3ccccc3)CCN2C1=O,14.21
2,Cc1nnc(N2CCOC(C)(C(=O)N(C)C)C2)c2ccccc12 (centres undefined),29.68
3,Cc1cccc(N(CC(=O)c2ccccc2)C2=NCCCCC2)c1,-17.7
4,CCOc1cc(C(=O)N2CCCC(c3noc(CC)n3)C2)ccn1 (centres undefined),43.79
5,Cn1cc(CN2CCCC3(COCCN(c4cccnc4)C3)C2)cn1 (centres undefined),18.15
6,Cn1cc(CN2CCCC(CCc3ccc(F)cc3)C2)cn1 (centres undefined),2.3
7,COc1c(CNC2CCOc3c(Cl)cccc32)c(C)nn1C (centres undefined),24.64
8,CCCc1n[nH]c(C2CN(C(=O)CCn3cc(C)cn3)CCO2)n1 (centres undefined),14.21
9,CC(=O)N1C[C@H]2CC[C@@H](C1)N(S(=O)(=O)c1ccc(F)cc1Cl)C2,-11.81
10,O=C(Nc1ccccc1Oc1cccc(F)c1)NC1CCS(=O)(=O)C1 (centres undefined),11.88
11,CCOCCC(=O)Nc1cccc(Oc2ccccn2)c1,3.59
12,Cn1ncc2c(N[C@@H]3C[C@H]4CC[C@@H]3C4)nc(-c3ccncc3)nc21,67.85
13,O=C(O)c1c(-c2ccncc2)ncc2c1CCN(C1CCOC1)C2 (centres undefined),-80.9
14,COCc1cncc2c1CCN(Cc1cnn(C)c1)C2,53.98
15,COc1ccc2nnc(CCC(=O)Nc3nc4c(s3)CCCC4)n2n1,21.57
16,Cc1nc(C)n(CC2CCCCN2c2ccnc(-c3ccccc3)n2)n1 (centres undefined),-22.89
17,O=C([C@@H]1COC[C@H]2CN(C3CCOCC3)C[C@H]21)N1CCCO1,35.15
18,CC1CN(C(=O)NCCCn2cncn2)CCO1 (centres undefined),-7.02
19,CS(=O)(=O)NCC(Cc1cccc(F)c1)N1CCNC1=O (centres undefined),22.27
20,CN(C)c1cc(CNC(=O)c2ccccc2S(C)(=O)=O)ccn1,-33.95
21,CN1C[C@H]2CC[C@@H](CC1=O)N2C(=O)c1ccc(-c2ccccc2)[nH]c1=O,-40.36
22,CN(Cc1ccco1)C(=O)NCc1ccnc(SC(C)(C)C)c1,53.29
23,COc1cc(CNC(=O)Nc2nnc(C3CC3)s2)ccc1O,53.61
24,O=C(C1CC(=O)N(c2ccccc2)C1)N1CCC2(CC1)OCCO2 (centres undefined),28.17
25,CCOc1cc(C(=O)N2CCCC(c3noc(C)n3)C2)ccn1 (centres undefined),-29.94
26,O=C(CCCN1CCOC1=O)Nc1cnn(-c2ccccc2Cl)c1,-16.28

row,SMILES,INHIBITION [%]
1,Cc1nc(-c2ccccc2)cc2nn(CC(N)=O)c(=O)n12,20.88
2,CCOc1cccc2c1OCC(=O)N(c1ccc3c(c1)OCO3)C2,25.73
3,Cc1cc(C[C@@H]2COC[C@H]2NCc2ccc(Cl)c(Cl)c2)on1,-44.61
4,COc1ccc(N2CCC(N3CCOC(C(F)(F)F)C3)CC2)cc1 (centres undefined),10.95
5,O=C(NCc1cccnc1N1CCCCC1)c1cccs1,-27.83
6,CCc1noc(-c2ccc(SCC(=O)O)nc2)n1,47.9
7,CN(Cc1cc(C(C)(C)C)n[nH]1)Cc1c[nH]nc1-c1ccc(F)cc1,50.31
8,CC(C)n1nnnc1-c1ccc(NC(=O)CC(F)(F)F)cc1F,-16.15
9,Cc1nccn1-c1ccc(=O)n(CCNC(=O)c2cccs2)n1,-47.31
10,CCc1ccccc1N1CC(c2nnc(N)s2)CC1=O (centres undefined),51.78
11,Cc1cc(C)cc(N2CC(c3nnc(N)s3)CC2=O)c1 (centres undefined),35.41
12,Cc1cc(C)nc(C2CCN(c3ccncn3)C2)n1 (centres undefined),80.06
13,CN(Cc1c(F)cccc1Cl)C(=O)Nc1cnn(CC(N)=O)c1,11.07
14,CN(Cc1cccc(C#N)c1)C(=O)C1CC(c2cccc(F)c2)=NO1 (centres undefined),17.47
15,Cc1cnccc1N1CCN(C(=O)C2CC3(CCNCC3)CN2)CC1 (centres undefined),-28.32
16,CCN1CC(C(=O)NCc2ccnc(-n3cccn3)c2)CC1=O (centres undefined),2.46
17,CC1c2ncc(Cn3cccn3)n2CCN1Cc1ccc(F)cc1 (centres undefined),17.24
18,O=C1C[C@@H]2CCN(Cc3ccccc3)C[C@@H]2CCN1c1ccccc1,44.84
19,O=C1CCC(C(=O)N(Cc2ccsc2)CC2CCCO2)=NN1 (centres undefined),50.59
20,CC(C)(C)n1cc(CNc2ccc(CNS(C)(=O)=O)cc2)cn1,38.49
21,COCCN1C[C@H]2CN(C(=O)NC(C)C)CCN2C1=O,58.6
22,O=C(NCc1cccnc1)[C@@H]1CC[C@@H]2[C@@H](CCN2c2ncc(F)cn2)O1,12.7
23,COCCN1CCOCC12CCN(C(=O)c1ccoc1)CC2,52.62
24,Cn1ncc2c(NC3CN4CCC3CC4)nc(-c3ccncc3)nc21 (centres undefined),10.1
25,COc1ccnc(CN2CCC=C(C(C)NC(C)=O)C2)c1OC (centres undefined),21.97
26,Cn1ccnc1CN1CCN(c2ccc(C#N)cc2F)CC1,-5.15

row,SMILES,INHIBITION [%]
1,Cc1ccc(C(=O)N(C2CC2)C2CC(=O)NC2=O)cc1F (centres undefined),59.93
2,O=C(NC1CCC(O)CC1)c1cnc2c(cnn2C2CCCC2)c1 (centres undefined),38.49
3,O=C(c1ccoc1)N1CC[C@H]2OCC[C@@]2(COc2ncccc2F)C1,30.79
4,CNC(=O)NC(=O)CSC(C)c1ccccc1F (centres undefined),20.74
5,O=C(Nc1cnccn1)[C@@H]1COC[C@H]2CN(C3CCCC3)C[C@H]21,-31.17
6,OC[C@H]1CN(Cc2c(Cl)cncc2Cl)C[C@H]1CN1CCOCC1,14.13
7,CN(C)c1ncccc1NC(=O)COCC1CC1,64.35
8,Cc1ccc(CCNC(=O)Cn2nc(C)n(Cc3ccccc3)c2=O)o1,-9.48
9,O=S(=O)(CC1CC1)c1ncc(CN2CCOCC2)n1CC1CCCO1 (centres undefined),3.49
10,Cc1ccc(C)c(OCc2cc(C(=O)N(C)CC(O)CO)no2)c1 (centres undefined),-10.86
11,COCCN1C[C@H]2CN(C(=O)C3CC3)CCN2C1=O,14.65
12,CN(CCNC(=O)N1CCN(Cc2ccon2)CC1)c1ccccc1,-5.97
13,O=C(COc1ccc(Cl)cc1)NCc1nncn1C1CC1,24.36
14,CNC(=O)CN1CCC(c2nn(C)c(=O)n2-c2ccccc2)CC1,16.93
15,CS(=O)(=O)CCN(CC1CCCO1)C1CCCC1 (centres undefined),56.53
16,COc1ccc(CN2CC[C@H]3[C@H]2CC(=O)N3Cc2cccc(C)n2)cc1,3.55
17,CC(C(=O)NCc1ccc(N2CCN(C)CC2)nc1)n1cccn1 (centres undefined),23.16
18,CC(C)N1CCOC(c2ccnc(N(C)C)n2)C1 (centres undefined),-2.41
19,CN(C)CCn1c2c(ccc1=O)CCN(Cc1cnn(C)c1)CC2,19.16
20,O=C(NCCCOCC1CCCO1)c1cccnc1N1CCOCC1 (centres undefined),10.49
21,CCc1cc(NCC(N)=O)nc(N2CCCCC2)n1,55.18
22,CCCS(=O)(=O)c1ncc(CN2CCC(CO)CC2)n1CC1CCCO1 (centres undefined),27.44
23,Cn1cc(N2CCN(c3ccc(C#N)cc3F)CC2=O)cn1,53.98
24,CC(C(=O)NCc1ccnc(N2CCCC2)c1)n1cccn1 (centres undefined),17.12
25,O=C(CCN1CCCC1=O)Nc1cnn(-c2ccccc2Cl)c1,25.35
26,CCC(c1ccc(F)cc1)N1CCn2c(CO)nnc2C1 (centres undefined),18.76
